Measurements reported in PubChem BioAssay AID1159580 (chemical genetic matrix, 2015).
The campaign covered roughly 5,500 compounds. About 2,000 (36%) were called active. Roughly 18% stayed inconclusive and do not appear here. No stated cut-off is given here; in the data, active means normalized growth mostly below about 0.91 (no sharp cut-off); inconclusive means no clear call, values can overlap the other calls; inactive means mostly above about 0.92. This is one part of the list.

Experiment: chemical genetic growth profiling, strain panel (AID 1159580);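 further: tested at 20 µM; growth read once vehicle control cultures reached saturation at 30 °C; 1 = growth at the plate median or of vehicle wells; lower values mean less growth of the strain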
Settings: S. cerevisiae deletion strains, growth OD

Measured: normalized growth

Cc1cc(C(=O)NNc2ccc(F)cc2F)no1
inactive: locus YAR019C, strain CDC15, active compounds read low 0.972 | locus YBL105C, strain PKC1, active compounds read low 0.967 | locus YBR135W, strain CKS1, active compounds read low 0.971 | locus YBR136W, strain MEC1, active compounds read low 0.969 | locus YBR160W, strain CDC28, active compounds read low 0.964 | locus YDL017W, strain CDC7, active compounds read low 0.972 | locus YDL028C, strain MPS1, active compounds read low 0.977 | locus YDL101C, strain DUN1, active compounds read low 0.959 | locus YDL108W, strain KIN28, active compounds read low 0.973 | locus YDL132W, strain cdc53, active compounds read low 0.984 | locus YDL214C, strain PRR2, active compounds read low 0.938 | locus YDR052C, strain DBF4, active compounds read low 0.963 | locus YDR054C, strain cdc34, active compounds read low 0.952 | locus YDR226W, strain ADK1, active compounds read low 0.963 | locus YDR477W, strain SNF1, active compounds read low 0.95 | locus YER123W, strain YCK3, active compounds read low 0.822 | locus YER133W, strain GLC7, active compounds read low 0.957 | locus YFL009W, strain cdc4, active compounds read low 0.974 | locus YFL029C, strain CAK1, active compounds read low 0.956 | locus YFR003C, strain YPI1, active compounds read low 0.974 | locus YFR019W, strain FAB1, active compounds read low 0.899 | locus YFR028C, strain CDC14, active compounds read low 0.961 | locus YGR040W, strain KSS1, active compounds read low 0.93 | locus YGR052W, strain FMP48, active compounds read low 0.995 | locus YGR092W, strain DBF2, active compounds read low 0.861 | locus YHR030C, strain SLT2, active compounds read low 0.923 | locus YHR079C, strain IRE1, active compounds read low 0.948 | locus YHR082C, strain KSP1, active compounds read low 1.01 | locus YHR205W, strain SCH9, active compounds read low 0.962 | locus YIL147C, strain SLN1, active compounds read low 0.971 | locus YJL095W, strain BCK1, active compounds read low 0.955 | locus YJL128C, strain PBS2, active compounds read low 0.965 | locus YJL157C, strain FAR1, active compounds read low 0.931 | locus YJR016C, strain ILV3, active compounds read low 0.974 | locus YJR066W, strain TOR1 (second series), active compounds read low 0.879 | locus YJR066W, strain TOR1, active compounds read low 0.998 | locus YKL048C, strain ELM1, active compounds read low 0.95 | locus YKL067W, strain YNK1, active compounds read low 0.953 | locus YKL101W, strain HSL1, active compounds read low 0.955 | locus YKL193C, strain SDS22, active compounds read low 0.976 | locus YKL203C, strain TOR2, active compounds read low 1.01 | locus YLR113W, strain HOG1, active compounds read low 0.932 | locus YLR133W, strain CKI1, active compounds read low 0.93 | locus YLR403W, strain SFP1, active compounds read low 0.934 | locus YML070W, strain DAK1, active compounds read low 0.912 | locus YMR001C, strain CDC5, active compounds read low 0.969 | locus YMR205C, strain PFK2 (second series), active compounds read low 0.972 | locus YMR277W, strain FCP1, active compounds read low 0.975 | locus YNL006W, strain LST8, active compounds read low 0.988 | locus YNL020C, strain ARK1, active compounds read low 0.953 | locus YNL161W, strain CBK1, active compounds read low 0.963 | locus YNL183C, strain NPR1, active compounds read low 0.979 | locus YNL207W, strain RIO2, active compounds read low 0.962 | locus YNL222W, strain SSU72, active compounds read low 0.959 | locus YNL307C, strain MCK1 (second series), active compounds read low 0.908 | locus YOL078W, strain AVO1, active compounds read low 0.967 | locus YOL136C, strain PFK27, active compounds read low 0.937 | locus YOR061W, strain CKA2, active compounds read low 0.822 | locus YOR119C, strain RIO1, active compounds read low 1.01 | locus YOR231W, strain MKK1, active compounds read low 0.921 | locus YOR329C, strain SCD5, active compounds read low 0.967 | locus YPL031C, strain PHO85, active compounds read low 0.939 | locus YPL153C, strain RAD53, active compounds read low 0.923 | locus YPL204W, strain HRR25, active compounds read low 0.925 | locus YPL209C, strain IPL1, active compounds read low 0.96 | locus YPL256C, strain CLN2, active compounds read low 0.934 | locus YPR025C, strain CCL1, active compounds read low 0.968 | locus YPR106W, strain ISR1, active compounds read low 0.962 | locus YPR111W, strain DBF20, active compounds read low 0.963 | strain NNK1, active compounds read low 0.979 | strain TSCII, active compounds read low 0.964
